According to PubChem BioAssay AID1159580 (chemical genetic matrix, 2015):
Out of some 5,500 compounds screened, about 2,000 (36%) were called active. Inconclusive results (about 18%) are left out. Rule as the data show it: active = normalized growth mostly below about 0.91 (no sharp cut-off); inconclusive = no clear call, values can overlap the other calls; inactive = mostly above about 0.92. The list shows a part of the results.

Assay: chemical genetic growth profiling, strain panel (AID 1159580);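 also: tested at 20 µM; growth read once vehicle control cultures reached saturation at 30 °C; 1 = growth at the plate median or of vehicle wells; lower values mean less growth of the strain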
Conditions: growth OD

Measured: normalized growth

Cc1cc(O)c(C)c2c1C(=O)Oc1c(C)c(O)c(C(=O)O)c(C)c1O2
inactive: S. cerevisiae deletion strains, locus YAL013W, strain DEP1, active compounds read low 0.997 | S. cerevisiae deletion strains, locus YBR021W, strain FUR4, active compounds read low 0.966 | S. cerevisiae deletion strains, locus YBR229C, strain ROT2, active compounds read low 0.993 | S. cerevisiae deletion strains, locus YCL029C, strain bik1, active compounds read low 0.973 | S. cerevisiae deletion strains, locus YDL035C, strain GPR1, active compounds read low 0.998 | S. cerevisiae deletion strains, locus YDL074C, strain BRE1, active compounds read low 1 | S. cerevisiae deletion strains, locus YDL101C, strain DUN1, active compounds read low 0.988 | S. cerevisiae deletion strains, locus YDL134C, strain PPH21, active compounds read low 0.98 | S. cerevisiae deletion strains, locus YDL185W, strain tfp1, active compounds read low 0.989 | S. cerevisiae deletion strains, locus YDL192W, strain arf1, active compounds read low 0.983 | S. cerevisiae deletion strains, locus YDR101C, strain arx1, active compounds read low 0.974 | S. cerevisiae deletion strains, locus YDR150W, strain NUM1, active compounds read low 0.999 | S. cerevisiae deletion strains, locus YDR162C, strain NBP2, active compounds read low 1.02 | S. cerevisiae deletion strains, locus YDR318W, strain mcm21, active compounds read low 0.971 | S. cerevisiae deletion strains, locus YDR388W, active compounds read low 0.98 | S. cerevisiae deletion strains, locus YDR502C, strain sam2, active compounds read low 0.982 | S. cerevisiae deletion strains, locus YEL061C, strain CIN8, active compounds read low 1 | S. cerevisiae deletion strains, locus YER110C, active compounds read low 0.978 | S. cerevisiae deletion strains, locus YER155C, strain BEM2, active compounds read low 0.991 | S. cerevisiae deletion strains, locus YER167W, strain BCK2, active compounds read low 0.994 | S. cerevisiae deletion strains, locus YGL078C, strain dbp3, active compounds read low 0.968 | S. cerevisiae deletion strains, locus YGL086W, strain mad1, active compounds read low 0.977 | S. cerevisiae deletion strains, locus YGL248W, strain PDE1, active compounds read low 0.989 | S. cerevisiae deletion strains, locus YGR078C, strain PAC10, active compounds read low 1.01 | S. cerevisiae deletion strains, locus YGR135W, strain pre9, active compounds read low 1 | S. cerevisiae deletion strains, locus YGR229C, strain SMI1, active compounds read low 1.01 | S. cerevisiae deletion strains, locus YGR252W, strain gcn5, active compounds read low 0.961 | S. cerevisiae deletion strains, locus YHR030C, strain SLT2, active compounds read low 0.989 | S. cerevisiae deletion strains, locus YHR079C, strain IRE1 (second series), active compounds read low 0.982 | S. cerevisiae deletion strains, locus YHR094C, strain hxt1, active compounds read low 0.979 | S. cerevisiae deletion strains, locus YHR129C, strain ARP1, active compounds read low 0.997 | S. cerevisiae deletion strains, locus YHR200W, strain rpn10, active compounds read low 0.978 | S. cerevisiae deletion strains, locus YIL066C, strain RNR3, active compounds read low 0.988 | S. cerevisiae deletion strains, locus YIL073C, strain SPO22, active compounds read low 0.999 | S. cerevisiae deletion strains, locus YIL125W, strain kgd1, active compounds read low 0.983 | S. cerevisiae deletion strains, locus YIR030C, strain dcg1, active compounds read low 0.991 | S. cerevisiae deletion strains, locus YJL095W, strain BCK1, active compounds read low 1.01 | S. cerevisiae deletion strains, locus YJL134W, strain LCB3, active compounds read low 0.989 | S. cerevisiae deletion strains, locus YJL168C, strain set2, active compounds read low 0.974 | S. cerevisiae deletion strains, locus YJL187C, strain SWE1 (second series), active compounds read low 0.988 | S. cerevisiae deletion strains, locus YJR043C, strain POL32, active compounds read low 1.01 | S. cerevisiae deletion strains, locus YJR075W, strain HOC1, active compounds read low 1.01 | S. cerevisiae deletion strains, locus YKL009W, strain mrt4, active compounds read low 0.964 | S. cerevisiae deletion strains, locus YKL068W, active compounds read low 0.985 | S. cerevisiae deletion strains, locus YKL085W, strain MDH1 (second series), active compounds read low 0.992 | S. cerevisiae deletion strains, locus YKL085W, strain MDH1, active compounds read low 0.992 | S. cerevisiae deletion strains, locus YKL190W, strain CNB1, active compounds read low 1 | S. cerevisiae deletion strains, locus YKR001C, strain vps1, active compounds read low 0.982 | S. cerevisiae deletion strains, locus YLR039C, strain RIC1, active compounds read low 1.01 | S. cerevisiae deletion strains, locus YLR058C, strain SHM2, active compounds read low 0.997 | S. cerevisiae deletion strains, locus YLR102C, strain apc9, active compounds read low 0.988 | S. cerevisiae deletion strains, locus YLR262C, strain YPT6, active compounds read low 1 | S. cerevisiae deletion strains, locus YLR268W, strain sec22, active compounds read low 0.99 | S. cerevisiae deletion strains, locus YLR330W, strain CHS5, active compounds read low 0.998 | S. cerevisiae deletion strains, locus YLR342W, strain FKS1 (second series), active compounds read low 0.983 | S. cerevisiae deletion strains, locus YLR371W, strain rom2, active compounds read low 0.976 | S. cerevisiae deletion strains, locus YLR418C, strain cdc73, active compounds read low 0.974 | S. cerevisiae deletion strains, locus YML016C, strain PPZ1, active compounds read low 0.99 | S. cerevisiae deletion strains, locus YML032C, strain rad52, active compounds read low 0.965 | S. cerevisiae deletion strains, locus YML124C, strain tub3, active compounds read low 0.991 | S. cerevisiae deletion strains, locus YMR078C, strain ctf18, active compounds read low 0.973 | S. cerevisiae deletion strains, locus YMR223W, strain ubp8, active compounds read low 0.966 | S. cerevisiae deletion strains, locus YMR263W, strain SAP30, active compounds read low 1 | S. cerevisiae deletion strains, locus YMR307W, strain GAS1, active compounds read low 0.976 | S. cerevisiae deletion strains, locus YNL067W, strain RPL9B, active compounds read low 1 | S. cerevisiae deletion strains, locus YNL128W, strain TEP1, active compounds read low 0.998 | S. cerevisiae deletion strains, locus YNL153C, strain GIM3, active compounds read low 1 | S. cerevisiae deletion strains, locus YNL233W, strain BNI4, active compounds read low 0.997 | S. cerevisiae deletion strains, locus YNL250W, strain rad50, active compounds read low 0.972 | S. cerevisiae deletion strains, locus YNL271C, strain bni1, active compounds read low 0.966 | S. cerevisiae deletion strains, locus YNL298W, strain CLA4, active compounds read low 0.967 | S. cerevisiae deletion strains, locus YNL307C, strain MCK1, active compounds read low 0.972 | S. cerevisiae deletion strains, locus YNL322C, strain KRE1, active compounds read low 1 | S. cerevisiae deletion strains, locus YNR052C, strain pop2, active compounds read low 0.967 | S. cerevisiae deletion strains, locus YOL006C, strain TOP1, active compounds read low 0.986 | S. cerevisiae deletion strains, locus YOL012C, strain htz1 0.731 | S. cerevisiae deletion strains, locus YOL147C, strain pex11, active compounds read low 0.988 | S. cerevisiae deletion strains, locus YOR061W, strain CKA2, active compounds read low 0.99 | S. cerevisiae deletion strains, locus YOR069W, strain VPS5, active compounds read low 0.99 | S. cerevisiae deletion strains, locus YOR136W, strain idh2, active compounds read low 0.979 | S. cerevisiae deletion strains, locus YOR144C, strain elg1, active compounds read low 0.985 | S. cerevisiae deletion strains, locus YOR184W, strain ser1, active compounds read low 0.942 | S. cerevisiae deletion strains, locus YOR316C, strain cot1, active compounds read low 0.977 | S. cerevisiae deletion strains, locus YPL055C, strain LGE1, active compounds read low 1.04 | S. cerevisiae deletion strains, locus YPL241C, strain CIN2, active compounds read low 0.972 | S. cerevisiae deletion strains, locus YPR119W, strain clb2, active compounds read low 0.979 | S. cerevisiae deletion strains, locus YPR141C, strain kar3, active compounds read low 0.972 | S. cerevisiae deletion strains, locus YPR163C, strain tif3, active compounds read low 0.983 | S. cerevisiae deletion strains, locus YPR167C, strain met16, active compounds read low 0.985 | S. cerevisiae deletion strains, strain wtn01, active compounds read low 0.98 | S. cerevisiae strains, strain wild type, active compounds read low 1
